Assay in all cases: DAPPL (digital affinity profiling via proximity ligation, sequencing); 10 mM Tris-HCl pH 7.5, 50 mM NaCl, 1 mM DTT, 4% glycerol, room temperature, 30 min; GST-TFs on glutathione beads, 16-mer random dsDNA library, 0.1% formaldehyde crosslink after washing; high values mean tight binding
Holding throughout (conditions): protein: recombinant; tags: N-terminal GST; dsDNA, one strand shown

In one assay the target is T1, FEV (Homo sapiens, UniProt Q99581 1-238).
T1 sequence: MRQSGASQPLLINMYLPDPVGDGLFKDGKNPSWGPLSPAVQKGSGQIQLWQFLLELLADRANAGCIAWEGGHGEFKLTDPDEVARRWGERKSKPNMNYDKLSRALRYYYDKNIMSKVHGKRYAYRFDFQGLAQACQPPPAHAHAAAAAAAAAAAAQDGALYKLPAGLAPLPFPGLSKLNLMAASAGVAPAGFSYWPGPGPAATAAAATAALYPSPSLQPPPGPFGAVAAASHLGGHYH
The gist of the method: (§1)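 Binding signal is given per hexamer as its read frequency for a factor divided by its frequency in the tag-only sample. GST-fused human transcription factors were expressed in yeast, captured on glutathione beads, barcoded with DNA and pooled with that sample, then incubated with 200 nmole of a 16-mer random double-stranded DNA library in Tris/NaCl/DTT/glycerol buffer for 30 min at room temperature. The pools were then washed, crosslinked, proximity-ligated, amplified by PCR and sequenced on an Illumina NextSeq500.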

The target in a further assay is ETV5 (Homo sapiens, UniProt P41161 1-510). The method in brief: as §1
Chain of ETV5 (P41161 whole entry): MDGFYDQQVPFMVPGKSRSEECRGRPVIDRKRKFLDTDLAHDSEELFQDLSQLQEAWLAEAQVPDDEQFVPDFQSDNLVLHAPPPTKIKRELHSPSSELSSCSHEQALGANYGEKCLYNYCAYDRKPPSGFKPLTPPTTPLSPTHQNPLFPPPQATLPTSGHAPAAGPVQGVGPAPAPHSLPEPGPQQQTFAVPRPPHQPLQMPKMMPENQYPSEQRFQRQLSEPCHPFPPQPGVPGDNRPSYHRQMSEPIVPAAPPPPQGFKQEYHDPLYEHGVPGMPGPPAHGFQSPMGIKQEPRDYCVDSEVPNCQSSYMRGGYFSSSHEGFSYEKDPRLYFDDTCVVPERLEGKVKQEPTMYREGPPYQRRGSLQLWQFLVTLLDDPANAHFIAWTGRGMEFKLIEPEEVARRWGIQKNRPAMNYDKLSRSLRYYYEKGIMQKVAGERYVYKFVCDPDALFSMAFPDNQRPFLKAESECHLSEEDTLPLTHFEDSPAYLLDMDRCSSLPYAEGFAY
The next assay concerns the target T2, SPIC (Homo sapiens, UniProt Q8N5J4 1-248).
T2 sequence: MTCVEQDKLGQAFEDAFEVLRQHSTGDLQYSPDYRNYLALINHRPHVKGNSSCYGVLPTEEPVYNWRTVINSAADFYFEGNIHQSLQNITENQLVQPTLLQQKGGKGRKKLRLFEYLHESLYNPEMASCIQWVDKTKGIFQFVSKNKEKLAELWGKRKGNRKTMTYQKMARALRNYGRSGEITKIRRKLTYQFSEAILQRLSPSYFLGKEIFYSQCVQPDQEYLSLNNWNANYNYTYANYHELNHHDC
The method in brief:
as §1

The target of the next assay is ELF4 (Homo sapiens, UniProt Q99607 1-663). The gist of the method: as §1
Chain of ELF4 (Q99607 whole entry): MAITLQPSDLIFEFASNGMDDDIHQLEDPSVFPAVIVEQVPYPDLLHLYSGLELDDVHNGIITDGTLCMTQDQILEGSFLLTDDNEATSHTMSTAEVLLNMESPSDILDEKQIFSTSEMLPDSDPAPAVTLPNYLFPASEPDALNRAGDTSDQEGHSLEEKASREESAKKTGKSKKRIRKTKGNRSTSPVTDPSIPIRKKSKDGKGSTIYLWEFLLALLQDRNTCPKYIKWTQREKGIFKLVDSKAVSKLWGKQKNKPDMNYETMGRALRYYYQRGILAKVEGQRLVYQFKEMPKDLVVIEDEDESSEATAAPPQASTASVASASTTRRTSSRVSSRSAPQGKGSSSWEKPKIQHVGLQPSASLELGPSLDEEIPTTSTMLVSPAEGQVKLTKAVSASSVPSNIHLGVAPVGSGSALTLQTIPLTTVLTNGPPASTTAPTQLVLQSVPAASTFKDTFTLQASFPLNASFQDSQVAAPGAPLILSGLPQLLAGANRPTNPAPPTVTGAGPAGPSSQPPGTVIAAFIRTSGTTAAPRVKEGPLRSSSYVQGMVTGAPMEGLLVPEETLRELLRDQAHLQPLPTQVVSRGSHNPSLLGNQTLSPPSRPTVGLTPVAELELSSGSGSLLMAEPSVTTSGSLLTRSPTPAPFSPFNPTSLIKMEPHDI
A further assay deals with T3, ELK4 (Homo sapiens, UniProt P28324-2 1-405).
T3 sequence: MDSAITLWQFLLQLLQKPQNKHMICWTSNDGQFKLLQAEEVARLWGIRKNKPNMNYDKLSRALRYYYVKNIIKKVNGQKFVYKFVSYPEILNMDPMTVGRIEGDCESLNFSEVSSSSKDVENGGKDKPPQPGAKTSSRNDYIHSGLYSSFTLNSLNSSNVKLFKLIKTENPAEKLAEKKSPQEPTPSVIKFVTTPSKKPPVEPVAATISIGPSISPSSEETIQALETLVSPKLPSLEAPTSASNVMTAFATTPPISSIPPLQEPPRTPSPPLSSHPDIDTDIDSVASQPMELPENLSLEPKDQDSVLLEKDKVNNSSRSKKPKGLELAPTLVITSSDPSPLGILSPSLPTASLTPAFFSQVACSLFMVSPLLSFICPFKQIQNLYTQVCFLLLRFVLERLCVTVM
The method in brief: as §1

The next assay has as its target T4, ETV2 (Homo sapiens, UniProt O00321 1-342).
T4 sequence: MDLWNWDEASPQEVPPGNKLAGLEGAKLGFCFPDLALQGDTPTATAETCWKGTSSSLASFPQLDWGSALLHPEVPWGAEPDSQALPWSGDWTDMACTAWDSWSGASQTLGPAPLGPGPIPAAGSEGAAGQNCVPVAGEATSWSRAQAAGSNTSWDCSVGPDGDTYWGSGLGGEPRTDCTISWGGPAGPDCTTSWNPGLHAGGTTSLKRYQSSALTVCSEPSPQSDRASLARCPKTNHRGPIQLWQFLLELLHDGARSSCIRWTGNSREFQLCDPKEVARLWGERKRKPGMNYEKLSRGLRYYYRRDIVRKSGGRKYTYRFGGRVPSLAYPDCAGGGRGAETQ
The gist of the method: as §1

The target of a further assay is T5, ELF3 (Homo sapiens, UniProt P78545 1-371).
T5 sequence: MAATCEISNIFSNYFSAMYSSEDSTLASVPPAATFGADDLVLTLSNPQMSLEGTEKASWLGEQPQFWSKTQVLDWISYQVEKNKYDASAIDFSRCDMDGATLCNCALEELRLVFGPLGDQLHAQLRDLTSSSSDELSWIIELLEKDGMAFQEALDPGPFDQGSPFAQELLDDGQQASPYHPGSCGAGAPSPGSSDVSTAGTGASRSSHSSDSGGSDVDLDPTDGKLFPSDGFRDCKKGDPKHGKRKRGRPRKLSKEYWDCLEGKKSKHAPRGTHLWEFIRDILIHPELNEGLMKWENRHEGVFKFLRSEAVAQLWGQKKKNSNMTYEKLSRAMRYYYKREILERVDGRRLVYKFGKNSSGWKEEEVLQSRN
The gist of the method: as §1

A further assay has as its target ETV1 (Homo sapiens, UniProt P50549 1-477). The gist of the method: as §1

Chain of ETV1 (P50549 whole entry): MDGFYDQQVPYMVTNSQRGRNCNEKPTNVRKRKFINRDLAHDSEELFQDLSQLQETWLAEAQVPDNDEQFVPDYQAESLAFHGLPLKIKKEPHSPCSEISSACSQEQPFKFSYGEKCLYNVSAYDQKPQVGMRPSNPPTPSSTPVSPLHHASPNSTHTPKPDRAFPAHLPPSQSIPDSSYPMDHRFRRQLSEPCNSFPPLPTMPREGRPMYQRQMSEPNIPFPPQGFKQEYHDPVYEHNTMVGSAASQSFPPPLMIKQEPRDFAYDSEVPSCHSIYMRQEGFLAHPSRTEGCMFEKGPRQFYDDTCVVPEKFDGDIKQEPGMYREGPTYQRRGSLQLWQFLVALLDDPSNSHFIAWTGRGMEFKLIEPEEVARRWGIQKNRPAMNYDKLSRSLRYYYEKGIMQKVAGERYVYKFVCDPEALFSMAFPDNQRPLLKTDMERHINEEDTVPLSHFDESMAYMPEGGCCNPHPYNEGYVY

On to CAACTG, for which the binding signal with FEV was 1.14 fold enrichment (6-mer frequency, TF over GST control); with ETV5, 1.11 fold enrichment (6-mer frequency, TF over GST control); with SPIC, 1.13 fold enrichment (6-mer frequency, TF over GST control); with ELF4, 1.07 fold enrichment (6-mer frequency, TF over GST control); with ELK4, 1.21 fold enrichment (6-mer frequency, TF over GST control); with ETV2, 1.23 fold enrichment (6-mer frequency, TF over GST control). For the same sequence, the binding signal with ELF3 was 1.26 fold enrichment (6-mer frequency, TF over GST control); with ETV1 it was 1.19 fold enrichment (6-mer frequency, TF over GST control).

For the sequence TGGACA, the binding signal with FEV is 1.1 fold enrichment (6-mer frequency, TF over GST control); in the assay with ETV5, 1.08 fold enrichment (6-mer frequency, TF over GST control); with SPIC it was 1.05 fold enrichment (6-mer frequency, TF over GST control); with ELF4 it was 1.13 fold enrichment (6-mer frequency, TF over GST control); with ELK4, 1.03 fold enrichment (6-mer frequency, TF over GST control); with ETV2, 1.03 fold enrichment (6-mer frequency, TF over GST control). For the same sequence, the binding signal with ELF3 was 1.15 fold enrichment (6-mer frequency, TF over GST control); with ETV1, 1.03 fold enrichment (6-mer frequency, TF over GST control).

Regarding CCATAC, the binding signal was 1.16 fold enrichment (6-mer frequency, TF over GST control) with FEV; 1.16 fold enrichment (6-mer frequency, TF over GST control) with ETV5; 1.13 fold enrichment (6-mer frequency, TF over GST control) with SPIC; 1.27 fold enrichment (6-mer frequency, TF over GST control) in the assay with ELF4; 1.14 fold enrichment (6-mer frequency, TF over GST control) with ELK4; 1.06 fold enrichment (6-mer frequency, TF over GST control) with ETV2. Moreover, the binding signal was 1.06 fold enrichment (6-mer frequency, TF over GST control) with ELF3 and 1.15 fold enrichment (6-mer frequency, TF over GST control) with ETV1.

For CAACCT, the binding signal with FEV is 1.21 fold enrichment (6-mer frequency, TF over GST control); with ETV5 it was 1.18 fold enrichment (6-mer frequency, TF over GST control); with SPIC it was 1.13 fold enrichment (6-mer frequency, TF over GST control); with ELF4, 1.11 fold enrichment (6-mer frequency, TF over GST control); with ELK4, 1.15 fold enrichment (6-mer frequency, TF over GST control); with ETV2, 1.28 fold enrichment (6-mer frequency, TF over GST control). Moreover, the binding signal is 1.12 fold enrichment (6-mer frequency, TF over GST control) in the assay with ELF3 and 1.2 fold enrichment (6-mer frequency, TF over GST control) with ETV1.

With CACACA, the binding signal with FEV was 1.18 fold enrichment (6-mer frequency, TF over GST control); with ETV5, 1.16 fold enrichment (6-mer frequency, TF over GST control); in the assay with SPIC it was 1.07 fold enrichment (6-mer frequency, TF over GST control); in the assay with ELF4, 1.16 fold enrichment (6-mer frequency, TF over GST control); with ELK4, 1.1 fold enrichment (6-mer frequency, TF over GST control); in the assay with ETV2, 1.23 fold enrichment (6-mer frequency, TF over GST control). Further, the binding signal with ELF3 was 1.09 fold enrichment (6-mer frequency, TF over GST control); with ETV1, 1.06 fold enrichment (6-mer frequency, TF over GST control).

For the sequence CCCGGC, the binding signal is 1.16 fold enrichment (6-mer frequency, TF over GST control) with FEV; 1.15 fold enrichment (6-mer frequency, TF over GST control) with ETV5; 1.11 fold enrichment (6-mer frequency, TF over GST control) in the assay with SPIC; 1.19 fold enrichment (6-mer frequency, TF over GST control) with ELF4; 1.27 fold enrichment (6-mer frequency, TF over GST control) with ELK4; 1.07 fold enrichment (6-mer frequency, TF over GST control) in the assay with ETV2. Also, the binding signal with ELF3 is 1.01 fold enrichment (6-mer frequency, TF over GST control); with ETV1, 1.19 fold enrichment (6-mer frequency, TF over GST control).

Take AACACC: the binding signal was 1.15 fold enrichment (6-mer frequency, TF over GST control) with FEV; 1.04 fold enrichment (6-mer frequency, TF over GST control) with ETV5; 1.02 fold enrichment (6-mer frequency, TF over GST control) in the assay with SPIC; 1.14 fold enrichment (6-mer frequency, TF over GST control) in the assay with ELF4; 1.13 fold enrichment (6-mer frequency, TF over GST control) in the assay with ELK4; 1.15 fold enrichment (6-mer frequency, TF over GST control) in the assay with ETV2. The binding signal is 1.09 fold enrichment (6-mer frequency, TF over GST control) with ELF3 and 1.13 fold enrichment (6-mer frequency, TF over GST control) in the assay with ETV1.

Consider GTTATG, for which the binding signal was 1.03 fold enrichment (6-mer frequency, TF over GST control) with FEV; 1.14 fold enrichment (6-mer frequency, TF over GST control) in the assay with ETV5; 1.23 fold enrichment (6-mer frequency, TF over GST control) in the assay with SPIC; 1.1 fold enrichment (6-mer frequency, TF over GST control) with ELF4; 1.23 fold enrichment (6-mer frequency, TF over GST control) with ELK4; 1.14 fold enrichment (6-mer frequency, TF over GST control) with ETV2. For the same sequence, the binding signal was 1.25 fold enrichment (6-mer frequency, TF over GST control) in the assay with ELF3 and 1.14 fold enrichment (6-mer frequency, TF over GST control) with ETV1.

Values taken from publication PMC7862700, “An all-to-all approach to the identification of sequence-specific readers for epigenetic DNA modifications on cytosine”.
